# From PubChem BioAssay (Tox21)
# Records with an inconclusive call do not appear. Active and inactive are the calls of the source. Calls follow the shape of the full dose curve.
# Test: p53 small molecule agonists, cell-based qHTS assay with human liver microsomes (AID 1963577);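 also: p53 response element beta-lactamase reporter cells with liver microsomes plus NADPH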
# Conditions: HCT-116 p53RE-bla with human liver microsomes, ratio, 16 h; series mostly up to 66 µM; activation: at the top concentration
# Excerpt: National Center for Advancing Translational Sciences [NCATS]
# Division of Preclinical Innovation [DPI]
# U.S. Environmental Protection Agency [EPA]
# National Institutes of Environmental Health Sciences [NIEHS]
# National Toxicology Program [NTP]
# U.S. Food and Drug Administration [FDA]
# p53, a tumor suppressor protein, is activated following cellular insult, including DNA damage and other cellular stresses. The activation of p53 regulates cell fate by inducing DNA repair, cell cycle arrest, apoptosis, or cellular senescence. The activation of p53, therefore, is a good indicator of DNA damage and other cellular stresses. […] The activation of the reporter gene under culture conditions can be detected by fluorescence intensity.
# Tox21 Assay Protocol Summary:
# The p53RE-bla cells were dispensed at 4,000cells/3ul/well in 1536-well black-clear bottom plates. After the assay plates were incubated at 37 C, 5% CO2 incubator for 5 hours, 23 nL of compounds dissolved in DMSO, positive controls or DMSO only was transferred to the assay plate. Following compound addition, 3 uL of human liver microsomes (XenoTech, Kansas City, KS) at final concentration of 0.5 mg/mL and 1uL of Beta-Nicotinamide adenine dinucleotide 2-phosphate (NADPH) at final concentration of 0.5 mg/mL were transferred to the assay plate. The plates were incubated at 37 C for 16 hours. 1 uL of LiveBLAzer detection mixture was added to each well and the plates were incubated at room temperature in the dark for 2 h.
# % is scaled to controls: 0 for no effect and ±100 for the full control effect.
Structure (SMILES),activation,Potency
CN[C@H]1CC[C@@H](c2ccc(Cl)c(Cl)c2)c2ccccc21,0.648% [at 30.3 µM] (inactive),
N#CCCOCCC#N,-11.3% (inactive),
NC(=O)c1ccccc1C(N)=O,4.57% (inactive),
C[C@]12CC[C@H]3C(=CCc4cc(O)ccc43)[C@@H]1CCC2=O,7.2% (inactive),
OCCOCC#CCOCCO,3.37% (inactive),
O=[N+]([O-])c1ccc(Nc2ccc(Nc3ccccc3)c(S(=O)(=O)O)c2)c([N+](=O)[O-])c1,-1.97% (inactive),
CNC(=S)NC,1.91% (inactive),
CN1CCN(CCCN2c3ccccc3Sc3ccc(S(=O)(=O)N(C)C)cc32)CC1,-7.22% [at 30.3 µM] (inactive),
CC(C)(C)c1csc(-c2cc3cc(OCc4ccccc4CC(=O)O)ccc3o2)n1,-3.36% (inactive),
CCC(=O)Oc1ccc(/C(CC)=C(\CC)c2ccc(OC(=O)CC)cc2)cc1,-10.5% (inactive),
CC(C)(C)c1cc(O)c(C(C)(C)C)cc1O,1.9% (inactive),
CO[C@@]12[C@H](COC(N)=O)C3=C(C(=O)C(C)=C(N)C3=O)N1C[C@@H]1N[C@@H]12,14.3% [at 30.3 µM] (inactive),
CC(C)CCCC(C)CC=O (stereo not given),1.76% (inactive),
Cc1ccc(N=Nc2c(O)c(C(=O)O)cc3ccccc23)c(S(=O)(=O)O)c1,3.31% [at 30.3 µM] (inactive),
NS(=O)(=O)c1cc2c(cc1Cl)NC(CSCc1ccccc1)=NS2(=O)=O,-0.368% [at 30.3 µM] (inactive),
NC(=O)c1nc(-c2cccc(-c3cc(F)ccc3OCC(F)(F)C(F)(F)F)c2)n[nH]1,-13.1% (inactive),
CCCCCCCCCCCCCCC[C@H](O)[C@@H](N)CO,6.32% [at 30.3 µM] (inactive),
CS(=O)(=O)CCNCc1ccc(-c2ccc3ncnc(Nc4ccc(OCc5cccc(F)c5)c(Cl)c4)c3c2)o1,-7.06% [at 30.3 µM] (inactive),
c1ccc(-c2ccccc2-c2ccccc2)cc1,-14.9% (inactive),
Clc1cc(Cl)c2c(c1)N=C1CCCCCN1C2,-5.03% [at 30.3 µM] (inactive),

Structure (SMILES),activation,Potency
O=C1Nc2ccc([N+](=O)[O-])cc2C1=O,0.137% (inactive),
CC(=O)Nc1ccc(S(=O)(=O)Nc2ccc([N+](=O)[O-])cc2)cc1,-2.49% [at 30.3 µM] (inactive),
CC(CN=Cc1ccccc1O)N=Cc1ccccc1O (stereo not given),-0.24% (inactive),
O=C(Cl)c1cc(Cl)cc(Cl)c1,-4.81% (inactive),
N/C(=N\N=C\c1ccc(Cl)cc1)N/N=C/c1ccc(Cl)cc1,-7.33% [at 30.3 µM] (inactive),
CC1C2CC(CC2C2CCCC(O)C2)C1(C)C (stereo not given),1.15% (inactive),
O=C(CS(=O)Cc1ccco1)NC/C=C\COc1cc(CN2CCCCC2)ccn1 (stereo not given),-1.4% [at 30.3 µM] (inactive),
c1ccc(-c2nc3ccccc3[nH]2)cc1,-8.95% (inactive),
c1ccc2sc(SN3CCOCC3)nc2c1,1.1% [at 30.3 µM] (inactive),
COc1ccc(C(=O)c2ccc(C)cc2)c(O)c1,-2.75% (inactive),
CC(C)c1cccc(C(C)C)c1N1C(=O)c2ccc(O)cc2C1=O,-9.72% (inactive),
CC(Cc1cccc(C(F)(F)F)c1)NCCOC(=O)c1ccccc1 (stereo not given),0.0227% [at 30.3 µM] (inactive),
O=C(CC(=O)C(F)(F)F)c1ccccc1,-5.76% (inactive),
CC(C)C[C@H](NC(=O)CNC(=O)[C@H](Cc1ccc(O)cc1)NC(=O)[C@H](CO)NC(=O)[C@H](Cc1c[nH]c2ccccc12)NC(=O)[C@H](Cc1cnc[nH]1)NC(=O)[C@@H]1CCC(=O)N1)C(=O)N[C@@H](CCCN=C(N)N)C(=O)N1CCC[C@H]1C(=O)NCC(N)=O (stereo in doubt),-1.2% [at 30.3 µM] (inactive),
COC(=O)Nc1nc2ccc(C(=O)c3cccs3)cc2[nH]1,-11.4% [at 30.3 µM] (inactive),
C[C@]12CC[C@@H]3c4ccc(O)cc4CC[C@H]3[C@@H]1CC[C@@H]2OC(=O)CCC1CCCC1,,inactive
CCCCCCCCCOC(=O)CCCCC(=O)OCCCCCCC,-1.99% (inactive),
Cc1ccc(Cl)c(N)c1Cl,5.73% (inactive),
CC1=Nc2ccccc2C1(C)C,10% (inactive),
Cc1ccc([N+](=O)[O-])c(N)c1,-4.24% (inactive),
